Measurements as given in PubChem BioAssay AID1159580 (chemical genetic matrix, 2015).
Among all 5,500 compounds or so, about 2,000 (36%) were called active. Roughly 18% stayed inconclusive and do not appear here. Rule as the data show it: active = normalized growth mostly below about 0.91 (no sharp cut-off); inconclusive = no clear call, values can overlap the other calls; inactive = mostly above about 0.92. Some of the results follow.

Assay: chemical genetic growth profiling, strain panel (AID 1159580);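 also: tested at 20 µM; growth read once vehicle control cultures reached saturation at 30 °C; 1 = growth at the plate median or of vehicle wells; lower values mean less growth of the strain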
Conditions: S. cerevisiae deletion strains, growth OD

Measured: normalized growth

CC(=O)O[C@@H]1CC2C(C)(C)CCC(=O)[C@]2(C)C2CC[C@@]3(C)[C@H](c4ccoc4)OC(=O)C4OC43[C@@]21C (stereo partly specified)
inactive: locus YAL013W, strain DEP1, hits give low values 1 | locus YAL021C, strain ccr4, hits give low values 0.98 | locus YAL026C, strain drs2, hits give low values 1 | locus YAL030W, strain snc1, hits give low values 1.01 | locus YBL061C, strain skt5, hits give low values 1.01 | locus YBR009C, strain hhf1, hits give low values 1 | locus YBR021W, strain FUR4, hits give low values 0.989 | locus YBR023C, strain chs3, hits give low values 1 | locus YBR171W, strain sec66, hits give low values 0.986 | locus YBR229C, strain ROT2, hits give low values 0.996 | locus YBR231C, strain swc5, hits give low values 0.993 | locus YBR279W, strain paf1, hits give low values 1.01 | locus YCL011C, strain gbp2, hits give low values 0.984 | locus YCL016C, strain dcc1, hits give low values 1.01 | locus YCL029C, strain bik1, hits give low values 0.984 | locus YCL061C, strain MRC1, hits give low values 1.02 | locus YCL069W, strain vba3, hits give low values 0.99 | locus YCR088W, strain abp1, hits give low values 0.991 | locus YDL005C, strain med2, hits give low values 0.994 | locus YDL035C, strain GPR1, hits give low values 1.03 | locus YDL040C, strain nat1, hits give low values 0.986 | locus YDL074C, strain BRE1, hits give low values 0.994 | locus YDL101C, strain DUN1, hits give low values 0.984 | locus YDL185W, strain tfp1, hits give low values 0.981 | locus YDL192W, strain arf1, hits give low values 0.993 | locus YDR001C, strain nth1, hits give low values 0.998 | locus YDR069C, strain doa4, hits give low values 1.01 | locus YDR101C, strain arx1, hits give low values 0.991 | locus YDR137W, strain rgp1, hits give low values 1.05 | locus YDR159W, strain sac3, hits give low values 1.02 | locus YDR162C, strain NBP2, hits give low values 1.02 | locus YDR195W, strain ref2 0.941 | locus YDR297W, strain sur2, hits give low values 1 | locus YDR318W, strain mcm21, hits give low values 0.993 | locus YDR334W, strain swr1, hits give low values 0.986 | locus YDR335W, strain msn5, hits give low values 0.987 | locus YDR388W, hits give low values 0.98 | locus YDR392W, strain spt3, hits give low values 0.991 | locus YDR502C, strain sam2, hits give low values 0.973 | locus YEL003W, strain gim4, hits give low values 0.995 | locus YEL037C, strain rad23, hits give low values 0.984 | locus YEL061C, strain CIN8 (second series), hits give low values 0.987 | locus YEL061C, strain CIN8, hits give low values 1.01 | locus YER015W, strain faa2, hits give low values 1 | locus YER016W, strain bim1, hits give low values 1 | locus YER110C, hits give low values 0.978 | locus YER111C, strain swi4, hits give low values 0.987 | locus YER155C, strain BEM2 (second series), hits give low values 1.02 | locus YER155C, strain BEM2, hits give low values 0.988 | locus YER167W, strain BCK2, hits give low values 1 | locus YFR010W, strain ubp6, hits give low values 0.979 | locus YGL078C, strain dbp3, hits give low values 0.994 | locus YGL086W, strain mad1, hits give low values 0.985 | locus YGL167C, strain pmr1, hits give low values 1.01 | locus YGL173C, strain kem1, hits give low values 1.01 | locus YGL227W, strain vid30, hits give low values 0.994 | locus YGL240W, strain doc1, hits give low values 0.984 | locus YGL248W, strain PDE1, hits give low values 0.988 | locus YGL253W, strain hxk2, hits give low values 0.966 | locus YGR135W, strain pre9, hits give low values 0.973 | locus YGR229C, strain SMI1, hits give low values 1.02 | locus YGR252W, strain gcn5, hits give low values 0.952 | locus YHR013C, strain ard1, hits give low values 0.994 | locus YHR027C, strain rpn1, hits give low values 1.01 | locus YHR079C, strain IRE1 (second series), hits give low values 0.99 | locus YHR094C, strain hxt1, hits give low values 0.983 | locus YHR129C, strain ARP1, hits give low values 0.997 | locus YHR142W, strain chs7, hits give low values 0.991 | locus YHR200W, strain rpn10, hits give low values 0.975 | locus YIL066C, strain RNR3, hits give low values 1 | locus YIL073C, strain SPO22, hits give low values 1 | locus YIL125W, strain kgd1, hits give low values 0.989 | locus YIR030C, strain dcg1, hits give low values 0.987 | locus YJL092W, strain hpr5, hits give low values 0.985 | locus YJL095W, strain BCK1 (second series), hits give low values 1 | locus YJL095W, strain BCK1, hits give low values 0.988 | locus YJL115W, strain asf1, hits give low values 0.994 | locus YJL129C, strain trk1, hits give low values 0.996 | locus YJL134W, strain LCB3, hits give low values 0.998 | locus YJL154C, strain vps35, hits give low values 1 | locus YJL164C, strain tpk1, hits give low values 1.01 | locus YJL166W, strain qcr8, hits give low values 1.02 | locus YJL168C, strain set2, hits give low values 0.988 | locus YJL187C, strain SWE1 (second series), hits give low values 0.977 | locus YJL187C, strain SWE1, hits give low values 1 | locus YJR043C, strain POL32, hits give low values 1.02 | locus YKL009W, strain mrt4, hits give low values 1.01 | locus YKL068W, hits give low values 0.992 | locus YKL085W, strain MDH1 (second series), hits give low values 1 | locus YKL085W, strain MDH1, hits give low values 1 | locus YKL160W, strain elf1, hits give low values 1.02 | locus YKL190W, strain CNB1, hits give low values 1.01 | locus YKR001C, strain vps1, hits give low values 0.983 | locus YKR026C, strain gcn3, hits give low values 1 | locus YKR091W, strain srl3, hits give low values 1 | locus YLL001W, strain dnm1, hits give low values 1.03 | locus YLL026W, hits give low values 1.01 | locus YLL041C, strain sdh2, hits give low values 0.993 | locus YLR027C, strain aat2, hits give low values 1.01 | locus YLR039C, strain RIC1, hits give low values 1.06 | locus YLR058C, strain SHM2, hits give low values 0.992 | locus YLR102C, strain apc9, hits give low values 0.987 | locus YLR221C, strain rsa3, hits give low values 1 | locus YLR258W, strain gsy2, hits give low values 0.996 | locus YLR262C, strain YPT6 (second series), hits give low values 1.03 | locus YLR262C, strain YPT6, hits give low values 1.1 | locus YLR268W, strain sec22, hits give low values 0.994 | locus YLR320W, strain mms22, hits give low values 1.01 | locus YLR342W, strain FKS1 (second series), hits give low values 1.05 | locus YLR342W, strain FKS1, hits give low values 1.01 | locus YLR357W, strain rsc2, hits give low values 0.97 | locus YLR370C, strain arc18, hits give low values 0.983 | locus YLR371W, strain rom2, hits give low values 0.992 | locus YLR384C, strain iki3, hits give low values 0.997 | locus YLR418C, strain cdc73, hits give low values 0.956 | locus YML016C, strain PPZ1, hits give low values 0.999 | locus YML032C, strain rad52, hits give low values 0.986 | locus YML120C, strain ndi1, hits give low values 1 | locus YML124C, strain tub3, hits give low values 0.994 | locus YMR058W, strain fet3, hits give low values 0.999 | locus YMR078C, strain ctf18, hits give low values 1 | locus YMR125W, strain sto1, hits give low values 0.987 | locus YMR129W, hits give low values 1.01 | locus YMR205C, strain PFK2, hits give low values 1.04 | locus YMR223W, strain ubp8, hits give low values 0.996 | locus YMR231W, strain pep5, hits give low values 0.97 | locus YMR307W, strain GAS1, hits give low values 1.07 | locus YNL067W, strain RPL9B, hits give low values 0.987 | locus YNL071W, strain lat1, hits give low values 0.993 | locus YNL209W, strain ssb2, hits give low values 1.01 | locus YNL233W, strain BNI4, hits give low values 1 | locus YNL248C, strain rpa49, hits give low values 0.996 | locus YNL250W, strain rad50, hits give low values 0.978 | locus YNL271C, strain bni1, hits give low values 0.97 | locus YNL298W, strain CLA4, hits give low values 0.996 | locus YNL307C, strain MCK1, hits give low values 0.986 | locus YNL322C, strain KRE1 (second series), hits give low values 0.99 | locus YNR049C, strain mso1, hits give low values 1 | locus YNR052C, strain pop2, hits give low values 0.966 | locus YOL006C, strain TOP1, hits give low values 1.05 | locus YOL012C, strain htz1 0.864 | locus YOL147C, strain pex11, hits give low values 0.982 | locus YOR001W, strain rrp6, hits give low values 0.973 | locus YOR061W, strain CKA2, hits give low values 0.998 | locus YOR069W, strain VPS5, hits give low values 0.99 | locus YOR070C, strain gyp1, hits give low values 1 | locus YOR080W, strain dia2, hits give low values 1 | locus YOR083W, strain WHI5, hits give low values 1.02 | locus YOR106W, strain vam3, hits give low values 1.01 | locus YOR136W, strain idh2, hits give low values 0.993 | locus YOR144C, strain elg1, hits give low values 0.988 | locus YOR184W, strain ser1, hits give low values 1.02 | locus YOR265W, strain rbl2, hits give low values 0.996 | locus YOR270C, strain vph1, hits give low values 1.02 | locus YOR290C, strain snf2, hits give low values 0.981 | locus YOR316C, strain cot1, hits give low values 0.984 | locus YPL051W, strain arl3, hits give low values 1.02 | locus YPL055C, strain LGE1, hits give low values 1.02 | locus YPL078C, strain atp4, hits give low values 1.02 | locus YPL106C, strain sse1, hits give low values 0.996 | locus YPL240C, strain hsp82, hits give low values 0.999 | locus YPR119W, strain clb2, hits give low values 0.981 | locus YPR141C, strain kar3, hits give low values 0.996 | locus YPR163C, strain tif3, hits give low values 0.975 | locus YPR167C, strain met16, hits give low values 0.985 | strain wtn01, hits give low values 1
